Laboratory results reported in PubChem BioAssay AID651610 (Broad Institute, 2012).
About 3,900 (1.1%) of roughly 360,000 compounds were called active. The entries come from a sample that favours actives as a whole. Values without a mark were called inactive.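 Rule for the calls: active = mean replicate inhibition score of at least 50 and every replicate individually at or above 50; inconclusive = only one of the two criteria met; inactive = mean below 50 and not all replicates reaching 50.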

Assay: blockers of JRFL envelope-mediated fusion – HeLa-JRFL effector, CEM21 target cells, luciferase, primary screen (AID 651610);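 note: 0% = plate neutral controls and 100% = maraviroc near 300 nM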
Settings: HeLa-JRFL Env/CEM21 cell fusion, active compounds read high; at 16.7 µM unless noted
Work on CS(=O)(=O)N1[C@H](C#N)[C@H](c2ccc(C#CC3CCCC3)cc2)[C@H]1CO yielded an inhibition of 1.54%. Compound CC1CCN(C(=O)COC(=O)c2cc(S(=O)(=O)N3CCOCC3)ccc2Cl)CC1 has an inhibition of 5.19% [at 12.3 µM]. For C[C@@H]1CN([C@H](C)CO)C(=O)c2cc(NC(=O)Nc3ccc4c(c3)OCO4)ccc2O[C@H]1CN(C)C(=O)Nc1ccccc1, the inhibition was 7.58%. In the case of CSCCC(NC(=O)c1ccccc1)C(=O)N1CCN(Cc2ccc(Cl)cc2)CC1 (configuration not stated), the inhibition is reported as 11.5% [at 12.3 µM]. With CSc1ccc(CN2CCC2(C)C(=O)NCc2ccccc2Br)cc1 (configuration not stated) the inhibition was 26.2% [at 12.3 µM]. In the case of C[C@@H]1CN([C@H](C)CO)S(=O)(=O)c2ccc(-c3ccccc3)cc2O[C@H]1CN(C)C(=O)C1CCC1, the inhibition is reported as 19.5%. In the case of CCC(=O)N[C@H]1CC[C@@H](CC(=O)NCc2cc(F)cc(F)c2)O[C@@H]1CO, the inhibition is reported as -5.23%. For CC[C@]1(C(=O)OC)[C@H]2C(=O)N(Cc3ccccc3)C(=O)[C@H]2[C@H]2CN=C(SCc3ccccc3)N21, the inhibition was 93.6% [at 12.3 µM] (active). In the case of c1ccc(Cc2c(-c3ccco3)nc3c4ccccc4ccn23)cc1, the inhibition is reported as 65.9% [at 12.3 µM] (active). Compound O=C(COc1ccccc1Cl)N1N=C(c2cccs2)CC1c1ccco1 (configuration not stated) has an inhibition of -7.8% [at 12.3 µM]. In the case of CCCCCCSc1ccc([C@@H]2[C@H]3C(=O)N(CC)C(=O)[C@H]3[C@]3(C(=O)OC)CCCCN23)cc1, the inhibition is reported as 8.61% [at 12.3 µM]. With COc1ccccc1S(=O)(=O)Nc1ccc2c(c1)C(=O)N(C)C[C@H](OC)[C@H](C)CN[C@H](C)CO2 the inhibition was -20.4%. Compound COc1ccc(S(=O)(=O)N(C)C[C@@H]2OCCCC[C@H](C)Oc3ccc(NC(=O)NC4CCCCC4)cc3C(=O)N([C@H](C)CO)C[C@H]2C)cc1 has an inhibition of 20.2%. Work on CNC[C@H]1Oc2c(NC(=O)C3CC3)cccc2C(=O)N([C@@H](C)CO)C[C@@H]1C yielded an inhibition of -1.43%. For C[C@@H]1CN([C@H](C)CO)C(=O)Cc2cc(NC(=O)Cc3ccccc3)ccc2O[C@H]1CN(C)S(=O)(=O)c1cccs1, the inhibition was 25.8%. In the case of CCCCn1nnnc1C(c1ccccc1)N1CCN(c2ccccc2OC)CC1 (configuration not stated), the inhibition is reported as 6.77% [at 12.3 µM]. For CC(=O)Nc1ccc(S(=O)(=O)Nc2ccc(N3CCCCC3)cc2)cc1, the inhibition was 68.2% [at 12.3 µM] (active). Work on C[C@@H]1CN([C@@H](C)CO)C(=O)c2cccc(NC(=O)c3ccc(-c4nccs4)cc3)c2O[C@H]1CN(C)Cc1ccc(Cl)c(Cl)c1 yielded an inhibition of 38.1%. Work on C[C@H](CO)N1C[C@H](C)[C@H](CN(C)S(C)(=O)=O)Oc2ncc(C3=CCCCC3)cc2C1=O yielded an inhibition of 10.5%. For CN1CCn2cnc(C(=O)NCC(=O)OC(C)(C)C)c2C1=O, the inhibition was 2.91% [at 12.3 µM]. CC(=O)Nc1ccc(NS(=O)(=O)c2ccc3c(c2)NC(=O)CC(=O)N3)cc1 showed an inhibition of -3.1% [at 12.3 µM]. For O=C(COC(=O)c1ccc(Cl)nc1)NCc1cccs1, the inhibition was 13.8% [at 12.3 µM]. For COc1ccc(CNC(=O)c2ccc(-c3cccnc3)c3ccoc23)cc1OC, the inhibition was 55.1% [at 12.3 µM] (active). In the case of Cc1ccc(S(=O)(=O)N(C)C[C@@H]2Oc3ccc(NC(=O)Cc4ccccc4)cc3CC(=O)N([C@H](C)CO)C[C@H]2C)cc1, the inhibition is reported as 14.2%. For O=C(CNS(=O)(=O)c1cccc(C(F)(F)F)c1)Nc1ccccc1F, the inhibition was -11.7% [at 12.3 µM]. For CNC(=O)C1CN(C(=O)c2cccc(S(=O)(=O)N3CCc4ccccc43)c2)c2ccccc2O1 (configuration not stated), the inhibition was 60.2% [at 12.3 µM] (active). In the case of C[C@@H]1CN([C@@H](C)CO)C(=O)c2cc(NS(=O)(=O)c3cn(C)cn3)ccc2O[C@@H](C)CCCCO[C@H]1CN(C)S(=O)(=O)c1cn(C)cn1, the inhibition is reported as 2.07%. Work on CCOC(=O)N1CCN(C(c2ccnc3ccccc23)c2nnnn2-c2c(C)cccc2C)CC1 (configuration not stated) yielded an inhibition of 14.5% [at 12.3 µM]. Compound C[C@@H]1CN([C@@H](C)CO)C(=O)c2cccc(NC(=O)C3CCOCC3)c2O[C@H]1CN(C)C(=O)NC1CCCCC1 has an inhibition of 10.1%. In the case of CO[C@H]1CN(C)C(=O)c2cc(NC(=O)c3ccccc3)ccc2OC[C@H](C)NC[C@H]1C, the inhibition is reported as -18.7%. In the case of CCCCNc1cccc2c1S(=O)(=O)N[C@@H](C)CO2, the inhibition is reported as -0.896% [at 12.3 µM]. For CN1C(=O)c2cc(NC(=O)Cc3cccs3)ccc2OC[C@@H]2O[C@@H](CC(=O)N[C@@H]3CCN(Cc4ccccc4)C3)CC[C@H]21, the inhibition was -14%. For CCSc1nc(-c2ccc(OC)cc2)cc(-c2ccc(OC)cc2)c1C#N, the inhibition was 66% [at 12.3 µM] (active). Work on Cc1ccc(C(NC(=O)C2CCN(CCOc3ccc(Cl)cc3Cl)CC2)c2ccccn2)cc1 (configuration not stated) yielded an inhibition of 6.28% [at 12.3 µM]. With COc1ccc(-n2c(C)cc(C(=O)COC(=O)c3cc(OC)c(OC)cc3NC(=O)c3cccs3)c2C)cc1 the inhibition was -7.79% [at 12.3 µM]. For COC(=O)C[C@H]1CC[C@H](NC(=O)c2ccccc2)[C@@H](CO)O1, the inhibition was -4.18%. With C[C@@]12C(=O)N(c3cccc(Br)c3)C(=O)N1[C@H](c1ccc(Cl)cc1)[C@@H]1C(=O)N(C3CCCCC3)C(=O)[C@@H]12 the inhibition was -9.25% [at 12.3 µM]. c1ccc(-c2cnc(CN3CCN(c4ccccc4)CC3)o2)cc1 showed an inhibition of 3.52% [at 12.3 µM]. Work on C[C@@H]1CCCCO[C@@H](CN(C)Cc2ccc(C(F)(F)F)cc2)[C@@H](C)CN([C@H](C)CO)C(=O)c2cc(NC(=O)Nc3ccccc3)ccc2O1 yielded an inhibition of 9.84%. For CO[C@@H]1CN(C)C(=O)c2cc(NC(C)=O)ccc2OC[C@@H](C)N(C(=O)NC2CCCCC2)C[C@H]1C, the inhibition was 27.6%. With Cc1ccc(-c2csc(NC(=O)C3=COCCO3)n2)cc1C the inhibition was 55.4% [at 12.3 µM] (active). In the case of COc1ccc(N2C(=O)C(CC(=O)Nc3ccccc3)N(Cc3ccc(OC)c(OC)c3)C2=O)cc1 (configuration not stated), the inhibition is reported as 56.7% [at 12.3 µM] (active).
